High-throughput results deposited in PubChem BioAssay by several laboratories.
BoNT-F LC inh = BoNT/F light chain protease inhibitors, primary screen, biochemical, flow cytometry, MLPCN library | Botulinum neurotoxin type F light chain protease (Clostridium botulinum) | Multiplex microsphere protease cleavage assay | inhibition, % at 10 µM | 360,000 tested, 0.22% active | AID 588497, 2011; in the data active = inhibition above about 35%, passing the limit was not always enough; inconclusive = no clear call, values can overlap the other calls
Anthrax LF prot = Bacillus anthracis LF protease inhibitors, primary screen, biochemical, multiplex microsphere, MLPCN library; Lethal factor (Bacillus anthracis), P15917; multiplex microsphere protease cleavage assay; inhibition, % at 10 µM; 360,000 tested, 0.12% active; AID 588501, 2011
Autofluor counter = compound fluorescence in toxin protease inhibitor counterscreen; compound autofluorescence counterscreen, microsphere flow cytometry; hits give high values; fluorescence intensity (concentration not given with the values); 360,000 tested, 3.1% active; AID 624483; in the data active = fluorescence intensity above about 16000; inconclusive = no clear call, values can overlap the other calls
SARS 3CLpro inh = SARS-CoV 3CLpro protease inhibitors, primary screen, biochemical, quenched FRET; recombinant SARS-CoV 3CLpro, quenched FRET peptide cleavage; inhibition, % at 6 µM; 290,000 tested, 0.14% active; in the data active = inhibition above about 12%
BoNT-A LC inh2 = BoNT/A light chain protease inhibitors, primary screen, biochemical, flow cytometry, MLPCN library. Botulinum neurotoxin type A light chain protease (Clostridium botulinum A str. ATCC 3502). multiplex microsphere protease substrate cleavage. inhibition, % at 10 µM. 360,000 tested, 0.17% active. AID 588499, 2011
DUSP3 inh = VHR1 phosphatase inhibitors, primary screen, biochemical, absorbance, uHTS; inhibition, % at 13.3 µM; recombinant VHR phosphatase, pNPP absorbance; Dual specificity protein phosphatase 3 (Homo sapiens), P51452; 290,000 tested, 0.52% active; in the data active = inhibition above about 50%
Target sequence (P51452 whole entry, looked up): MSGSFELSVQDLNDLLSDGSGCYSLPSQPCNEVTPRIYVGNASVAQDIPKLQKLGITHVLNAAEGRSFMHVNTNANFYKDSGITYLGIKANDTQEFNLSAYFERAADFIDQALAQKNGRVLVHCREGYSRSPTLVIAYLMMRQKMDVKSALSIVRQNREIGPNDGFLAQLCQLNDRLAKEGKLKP
Large screens that a line does not name were inactive. A selection: hits, their analogues and other compounds. The true share with any hit is near 3.9%. Rule as the data show it, unless noted: active = inhibition above about 30%; inconclusive = no clear call, values can overlap the other calls; inactive = below that.

COc1cccc(C(C)(O)c2nc(-c3cnn(C)c3)cs2)c1 (stereo not given)	none (no result: SARS 3CLpro inh, DUSP3 inh)
CSc1nc2nccc(/C=C\c3ccccc3)n2n1	Autofluor counter 21761, BoNT-A LC inh2 inconclusive
CC(C)(C)NC(=O)CN(C(=O)C1(C)CC(=O)N=C2C=CC=CN21)C1CCCC1 (stereo not given)	Autofluor counter 23762
O=S(=O)(c1ccc(Cl)c(Cl)c1)N1CCc2nc3ccccc3n2CC1	Autofluor counter 17740
Cc1ccc(O)c(C2=NCCNC(C(F)(F)F)=C2)c1	Autofluor counter 21465, BoNT-A LC inh2 inconclusive
C(=N\Nc1nc(-c2ccccc2)cs1)/c1ccco1	none
COc1ccc(N(CC(=O)NC2CCCC2)C(=O)CCC(=O)Nc2nc(C)cs2)cc1OC	DUSP3 inh 53
O=C(COC(=O)C12CC3CC(CC(C3)C1)C2)Nc1nccs1	DUSP3 inh 52.0
O=C(Nc1ccc(Cl)c(Cl)c1)Nc1nccs1	none
Cc1ccc(NC(=S)N2CCC(NC(=O)c3ccc(F)cc3)CC2)cc1	none
Cn1c(=O)cc(OCCCC(=O)Nc2cccnc2)c2ccccc21	Autofluor counter 23694
O=C(Nc1cccc2c1CCCC2)C1CCN(c2nnnn2-c2ccccc2)CC1	none
COC(=O)CSc1nc(C)cc(N2CCOCC2)n1	none
COc1ccccc1NC(=O)Nc1ccc2c(c1)OCCO2	none
CC(C)Sc1nc2ccccc2n1CC(=O)NCc1ccc2c(c1)OCO2	Autofluor counter 22521, BoNT-A LC inh2 inconclusive
CCC(C)[C@@H]1NC(=O)N(CCCN2CCCC2=O)C1=O (stereo not given in full)	none
CCCc1cc(=O)oc2c(CN(CC)CC)c(O)c(Cl)cc12	none
CC(C)C1C(c2ccccc2)N(C)C(c2ccccc2)CC1(O)c1ccccc1 (stereo not given)	Autofluor counter 21931
O=C(Nc1ccc2oc(-c3ccncc3)nc2c1)c1ccc2c(c1)OCCO2	none
COc1ccc(CC2(C)OC(c3ccc(C)c([N+](=O)[O-])c3)=NN2C(C)=O)cc1 (stereo not given)	none
Cc1nn(C(C)C(=O)NC(C)CCc2ccccc2)c(=O)c2cc3occc3n12 (stereo not given)	none
CC1CCN(CC(=O)NCc2ccccc2)CC1	Autofluor counter 22476
CCC(=O)Nc1c2c(nn1-c1ccccc1C)CSC2	none
O=C(COC(=O)CN1C(=O)C2CCCCC2C1=O)Nc1cc(F)ccc1F (stereo not given)	none (no result: SARS 3CLpro inh, DUSP3 inh)
OC(CNCC1CCCCC1)COc1ccccc1 (stereo not given)	DUSP3 inh 51.1
Cc1ccc(Nc2nc(N)nc(CN3CCN(Cc4ccc5c(c4)OCO5)CC3)n2)cc1C	none
COc1ccc(-n2c(CNc3ccc(C)cc3)nnc2SCC(=O)Nc2nc(-c3ccccc3)cs2)cc1	Autofluor counter 24302, BoNT-A LC inh2 inconclusive
Cc1c(C(=O)N2CCN(c3ccccc3F)CC2)sc2nc(-c3ccccc3)cn12	Autofluor counter 21586, BoNT-A LC inh2 inconclusive
COc1cc(NC(=O)c2ccc(Cl)cc2Cl)ccc1NC(=O)c1cccs1	none
CC(C)(C)c1ccc(C(=O)Nn2c(CCC(=O)O)ccc2-c2cccs2)cc1	Autofluor counter 17160
CCOC(=O)N1CCN(c2c(NCCc3ccc(OCC)c(OCC)c3)c(=O)c2=O)CC1	Autofluor counter 24406
CCN(c1ccccc1)S(=O)(=O)c1ccc(N2CCN(c3ccc(O)cc3)CC2)nc1	Autofluor counter inconclusive (no result: SARS 3CLpro inh, DUSP3 inh)
Nc1nc(CN2CCN(Cc3ccccc3)CC2)nc(N2CCCc3ccccc32)n1	DUSP3 inh 54
CCN(CC(=O)Nc1cccc(OC)c1)CC(=O)Nc1ccc(C)cc1Cl	none
COC(=O)c1c(NC(NC(=O)c2ccccc2)(C(F)(F)F)C(F)(F)F)sc2c1CCN(C)C2	none
COc1cc(C2c3c(oc4ccccc4c3=O)C(=O)N2Cc2ccco2)ccc1O (stereo not given)	none
Cc1ccc([N+](=O)[O-])cc1NC(=O)C(Sc1ccccc1)c1ccccc1 (stereo not given)	none
